PubChem BioAssay (NCI)
The panel holds about 79,000 compounds, 15% with a hit somewhere; the sample as a whole holds those more often. Cut-off read from the data, not from the text of the source: active = growth inhibition above about 70%; inactive = the rest.

Columns and labels:
[1] = NCI Yeast Anticancer Drug Screen. Data for the rad50 strain (AID 155);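 note: 0% = growth of vehicle-only cultures of the same strain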; settings: S. cerevisiae rad50 strain growth inhibition; at 50.0 µM; hits give high values
Summary of the method: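 DNA repair mutant yeast, compound exposure, growth read-out; inhibition is taken relative to vehicle.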

[2] = NCI Yeast Anticancer Drug Screen. Data for the mec2-1 strain (AID 157); settings: S. cerevisiae mec2-1 strain, at 50.0 µM, hits give high values
Summary of the method: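 Cells of the genetically defined mec2-1 yeast strain are incubated with test compound. Inhibition of growth is calculated against vehicle-treated controls.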

[3] = NCI Yeast Anticancer Drug Screen. Data for the sgs1 mgt1 strain (AID 161);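 note: 0% = growth of cultures given vehicle only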; settings: S. cerevisiae sgs1 mgt1 strain, at 50.0 µM, hits give high values
Summary of the method: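 Genetically altered yeast, compound exposure, growth inhibition relative to vehicle.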

[4] = NCI Yeast Anticancer Drug Screen. Data for the cln2 rad14 strain (AID 165);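 note: 0% = growth equal to vehicle treated cultures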; settings: S. cerevisiae cln2 rad14 strain, at 50.0 µM, hits give high values
Summary of the method: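 The screen exposed genetically defined yeast (cln2 rad14) to test compounds and scored growth inhibition relative to vehicle-treated controls.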

[5] = NCI Yeast Anticancer Drug Screen. Data for the bub3 strain (AID 167); settings: S. cerevisiae bub3 mutant strain, at 50.0 µM, hits give high values
Summary of the method: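 In this screen, a yeast mutant lacking normal mitotic checkpoint function is challenged with compound. Relative growth versus vehicle gives the inhibition value.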

[6] = NCI Yeast Anticancer Drug Screen. Data for the mlh1 rad18 strain (AID 175); settings: S. cerevisiae mlh1 rad18 strain growth inhibition; at 50.0 µM; hits give high values
Summary of the method: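 Compound-treated yeast growth, normalised to vehicle controls. Strain bears defined DNA repair mutations.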

Measured: growth inhibition

CO/C=C/c1cc2c(cc1Br)OCO2
inactive: [1] 10.9% | [2] 5.15% | [3] 25.4% | [4] 0.75% | [5] 11.4% | [6] 12.3%

CC(=O)CC(=O)Nc1cc(C)c(NC(=O)CC(C)=O)cc1C
inactive: [1] 26.2% | [2] 26.6% | [3] 31.1% | [4] 7.55% | [5] 38.8% | [6] 30.6%

CC(C)CC(NS(=O)(=O)Cc1ccccc1)C(=O)NN (stereo not given)
inactive: [1] -26.9% | [2] -13.6% | [3] -3.85% | [4] 11.2% | [5] 7.5% | [6] -22.1%

O=C(O)c1ccc(CSc2ccccc2C(=O)O)cc1
inactive: [1] 16.4% | [2] -16.6% | [3] -6.95% | [4] 15.4% | [5] -14.7% | [6] 33.8%

Nc1ccnn2c(-c3ccccc3)nnc12
inactive: [1] -0.55% | [2] 1.85% | [3] -5.7% | [4] 4.25% | [5] 12.4% | [6] 2.35%

N#CC1C(=O)NC(=S)NC1c1ccc(Cl)c(Cl)c1 (stereo not given)
inactive: [1] -3.15% | [2] -16.9% | [3] -25.9% | [4] -19.6% | [5] -13.8% | [6] -5.25%

C#CCn1c(=O)c2ccccc2n(CC#C)c1=O
inactive: [1] -10.3% | [2] -1.6% | [3] -6.3% | [4] 15.8% | [5] 9.05% | [6] 23.9%

CC(=O)NC(C=O)C(O)C(O)C(O)C(=O)O (stereo not given) (tested in a mixture with another compound)
inactive: [1] -25.4% | [2] -31.2% | [3] -22.2% | [4] 1.8% | [5] -22.9% | [6] -4.9%

CN1N=C(c2ccccc2O)/C(=C/c2c(-c3ccccc3O)[nH]n(C)c2=O)C1=O
inactive: [1] 6.85% | [2] -0.55% | [3] -6.1% | [4] 0.75% | [5] 4.6% | [6] 31.9%

CN(C)c1nc2ccccn2c1C(=O)c1ccccc1
inactive: [1] 4.85% | [2] -0.1% | [3] -12.8% | [4] -19.4% | [5] -0.6% | [6] -5.5%

O/N=C1/C(=C/c2ccc(Br)cc2)CCCC1C(NO)c1ccc(Br)cc1 (stereo not given)
inactive: [1] 0.9% | [2] -9.8% | [3] -27.4% | [4] 24.2% | [5] 0.45% | [6] -12.9%

CCN(CC)CCCNc1c2c(nc3ccc(Cl)cc13)CCCC2
inactive: [1] -20.1% | [2] -9.35% | [3] 0.6% | [4] -8.1% | [5] -11.8% | [6] 2.75%

C=CCNC(=S)/N=C\C(C(=O)OCC)=C(/O)C(=O)OCC
inactive: [1] -18.6% | [2] -18.4% | [3] -16.6% | [4] -21.7% | [5] -8.85% | [6] -29.8%

CCCCCCCCC(=O)Nc1nc2nc[nH]c2c(=O)[nH]1
inactive: [1] -9.65% | [2] -33.2% | [3] -15.3% | [4] -30.1% | [5] -14.3% | [6] -5.45%

CN(CC(=O)O)Cc1ccccc1
inactive: [1] 9.5% | [2] 19.4% | [3] 10.5% | [4] -13.9% | [5] 9.35% | [6] 3.3%

COc1cc(Cc2c(OC)c(OC)cc(C)c2C(=O)O)cc(OC)c1
inactive: [1] 18.6% | [2] -12.8% | [3] -1.75% | [4] 6.95% | [5] -13.9% | [6] -14.4%

COc1ccc2ccc3ccc(OC)nc3c2n1
inactive: [1] 40% | [2] 40.2% | [3] 36.1% | [4] -7.05% | [5] 30.2% | [6] 16.1%

O=C(O)COc1ccc(C(=O)O)cc1
inactive: [1] 5.6% | [2] -19.9% | [3] 3.7% | [4] -53.7% | [5] -23.4% | [6] -6.15%

Cc1cc2nc3c(C(O)C(O)C(O)CO)nn(-c4ccccc4)c3nc2cc1C (stereo not given)
inactive: [1] -2.55% | [2] 5.05% | [3] -9.25% | [4] -15.6% | [5] -5.05% | [6] 16.1%

Cc1ccc(S(=O)(=O)C2=c3nc4ccccc4cc3=C3C(=O)c4ccccc4C(=O)C32)cc1 (stereo not given)
inactive: [1] -14.3% | [2] -18.9% | [3] -20.8% | [4] -75.9% | [5] -24.4% | [6] -3.7%
